Measurements as given in paper PMC7862700, “An all-to-all approach to the identification of sequence-specific readers for epigenetic DNA modifications on cytosine”.

Tests used:
Assay in all cases: DAPPL (digital affinity profiling via proximity ligation, sequencing); 10 mM Tris-HCl pH 7.5, 50 mM NaCl, 1 mM DTT, 4% glycerol, room temperature, 30 min; GST-TFs on glutathione beads, 16-mer random dsDNA library, 0.1% formaldehyde crosslink after washing; high values mean tight binding
FLI1 = molecular target: T1, FLI1 (Homo sapiens, UniProt Q01543 1-452); settings: protein: recombinant; tags: N-terminal GST; dsDNA, one strand shown
T1 sequence: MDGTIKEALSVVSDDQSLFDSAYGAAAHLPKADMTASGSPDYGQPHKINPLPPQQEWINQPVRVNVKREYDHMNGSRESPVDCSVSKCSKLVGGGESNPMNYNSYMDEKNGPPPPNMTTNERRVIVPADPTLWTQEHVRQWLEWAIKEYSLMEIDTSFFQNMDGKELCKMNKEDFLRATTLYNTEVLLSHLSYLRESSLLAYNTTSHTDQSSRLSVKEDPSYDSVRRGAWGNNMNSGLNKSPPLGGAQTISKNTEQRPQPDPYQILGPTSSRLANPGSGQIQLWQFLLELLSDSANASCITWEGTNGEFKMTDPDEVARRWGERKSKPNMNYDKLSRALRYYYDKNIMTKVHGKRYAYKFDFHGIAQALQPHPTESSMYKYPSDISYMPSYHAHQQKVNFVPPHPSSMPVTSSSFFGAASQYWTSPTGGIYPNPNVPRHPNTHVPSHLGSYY
How it was run: (§1)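 Human transcription factors were made in yeast as GST fusions, captured on glutathione beads and barcoded with DNA. With a tag-only sample included, the pool was incubated with 200 nmole of a random double-stranded 16-mer DNA library in Tris/NaCl/DTT/glycerol buffer at room temperature for 30 min, then crosslinked with 0.1% formaldehyde after washing, ligated by proximity, amplified and sequenced. For binding signal, each hexamer's read frequency for a factor is divided by its frequency for the tag-only sample.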

GABPA = molecular target: T2, GABPA (Homo sapiens, UniProt Q06546 1-454); settings: protein: recombinant; tags: N-terminal GST; dsDNA, one strand shown
T2 sequence: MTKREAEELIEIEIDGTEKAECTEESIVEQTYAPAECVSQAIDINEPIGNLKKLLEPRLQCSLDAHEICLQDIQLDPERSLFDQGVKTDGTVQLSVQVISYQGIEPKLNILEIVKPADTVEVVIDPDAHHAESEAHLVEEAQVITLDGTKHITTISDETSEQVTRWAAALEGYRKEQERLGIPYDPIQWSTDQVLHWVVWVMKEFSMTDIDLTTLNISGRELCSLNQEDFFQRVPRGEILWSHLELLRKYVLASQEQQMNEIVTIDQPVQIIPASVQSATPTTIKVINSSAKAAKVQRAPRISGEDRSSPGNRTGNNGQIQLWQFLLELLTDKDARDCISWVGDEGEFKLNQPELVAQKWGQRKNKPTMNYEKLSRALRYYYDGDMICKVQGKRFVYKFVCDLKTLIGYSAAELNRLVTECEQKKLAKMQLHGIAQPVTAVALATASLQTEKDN
How it was run: as §1

ERG = molecular target: T3, ERG (Homo sapiens, UniProt P11308 1-479); settings: protein: recombinant; tags: N-terminal GST; dsDNA, one strand shown
T3 sequence: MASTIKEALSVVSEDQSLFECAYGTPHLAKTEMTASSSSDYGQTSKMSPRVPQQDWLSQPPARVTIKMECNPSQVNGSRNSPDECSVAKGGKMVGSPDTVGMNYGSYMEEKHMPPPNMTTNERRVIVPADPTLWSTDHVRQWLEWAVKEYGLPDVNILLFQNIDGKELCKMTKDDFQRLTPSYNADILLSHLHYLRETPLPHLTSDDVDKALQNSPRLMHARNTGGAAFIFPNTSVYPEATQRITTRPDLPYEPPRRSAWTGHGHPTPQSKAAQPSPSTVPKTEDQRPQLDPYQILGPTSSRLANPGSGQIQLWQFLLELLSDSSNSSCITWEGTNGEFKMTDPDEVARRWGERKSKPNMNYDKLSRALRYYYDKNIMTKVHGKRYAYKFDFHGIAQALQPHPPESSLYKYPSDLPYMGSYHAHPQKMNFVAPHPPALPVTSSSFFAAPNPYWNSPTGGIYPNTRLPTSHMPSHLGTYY
How it was run: as §1

ELF1 = ELF1 (Homo sapiens, UniProt P32519 1-619); settings: protein: recombinant; tags: N-terminal GST; dsDNA, one strand shown
Sequence of ELF1 (P32519 whole entry): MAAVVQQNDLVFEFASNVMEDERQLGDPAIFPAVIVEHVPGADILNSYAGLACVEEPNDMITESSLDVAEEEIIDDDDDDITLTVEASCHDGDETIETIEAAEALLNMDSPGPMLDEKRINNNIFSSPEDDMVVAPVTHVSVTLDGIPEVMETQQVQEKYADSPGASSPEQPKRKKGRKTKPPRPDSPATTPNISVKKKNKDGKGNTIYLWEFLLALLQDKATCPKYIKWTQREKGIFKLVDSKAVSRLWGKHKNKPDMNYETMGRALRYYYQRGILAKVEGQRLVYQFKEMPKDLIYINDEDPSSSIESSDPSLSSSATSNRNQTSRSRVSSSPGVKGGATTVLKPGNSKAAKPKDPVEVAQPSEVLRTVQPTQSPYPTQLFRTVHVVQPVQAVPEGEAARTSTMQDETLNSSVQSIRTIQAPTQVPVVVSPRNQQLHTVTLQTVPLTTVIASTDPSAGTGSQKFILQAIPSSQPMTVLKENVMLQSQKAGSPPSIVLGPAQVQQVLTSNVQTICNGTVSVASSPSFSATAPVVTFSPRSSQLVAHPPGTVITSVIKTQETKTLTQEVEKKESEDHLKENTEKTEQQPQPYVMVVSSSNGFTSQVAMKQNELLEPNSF
How it was run: as §1

EHF = molecular target: T4, EHF (Homo sapiens, UniProt Q9NZC4 1-300); settings: protein: recombinant; tags: N-terminal GST; dsDNA, one strand shown
T4 sequence: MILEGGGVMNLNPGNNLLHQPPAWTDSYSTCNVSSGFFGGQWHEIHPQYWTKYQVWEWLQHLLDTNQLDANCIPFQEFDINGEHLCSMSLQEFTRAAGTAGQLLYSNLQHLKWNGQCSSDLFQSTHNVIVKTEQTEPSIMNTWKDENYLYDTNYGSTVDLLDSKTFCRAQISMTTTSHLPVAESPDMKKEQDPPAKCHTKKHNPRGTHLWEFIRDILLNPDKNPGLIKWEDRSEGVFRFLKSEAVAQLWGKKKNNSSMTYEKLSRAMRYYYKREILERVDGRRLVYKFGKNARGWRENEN
How it was run: as §1

SPI1 = SPI1 (Homo sapiens, UniProt P17947 1-270); settings: protein: recombinant; tags: N-terminal GST; dsDNA, one strand shown
How it was run: as §1

SPIB = SPIB (Homo sapiens, UniProt Q01892 1-262); settings: protein: recombinant; tags: N-terminal GST; dsDNA, one strand shown
Sequence of SPIB (Q01892 whole entry): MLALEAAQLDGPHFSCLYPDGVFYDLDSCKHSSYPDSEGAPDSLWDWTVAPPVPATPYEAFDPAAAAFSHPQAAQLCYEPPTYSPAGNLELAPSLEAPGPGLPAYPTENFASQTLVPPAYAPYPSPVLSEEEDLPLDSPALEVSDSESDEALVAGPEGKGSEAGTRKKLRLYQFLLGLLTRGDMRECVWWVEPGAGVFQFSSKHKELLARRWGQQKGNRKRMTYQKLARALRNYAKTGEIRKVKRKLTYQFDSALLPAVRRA
How it was run: as §1

FEV = molecular target: T5, FEV (Homo sapiens, UniProt Q99581 1-238); settings: protein: recombinant; tags: N-terminal GST; dsDNA, one strand shown
T5 sequence: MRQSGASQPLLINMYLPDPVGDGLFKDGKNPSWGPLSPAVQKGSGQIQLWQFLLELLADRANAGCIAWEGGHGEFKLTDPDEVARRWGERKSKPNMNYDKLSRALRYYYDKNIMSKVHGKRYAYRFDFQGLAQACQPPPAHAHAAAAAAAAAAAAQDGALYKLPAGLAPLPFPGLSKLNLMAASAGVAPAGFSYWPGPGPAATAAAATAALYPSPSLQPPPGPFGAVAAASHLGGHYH
How it was run: as §1

ETV5 = ETV5 (Homo sapiens, UniProt P41161 1-510); settings: protein: recombinant; tags: N-terminal GST; dsDNA, one strand shown
Sequence of ETV5 (P41161 whole entry): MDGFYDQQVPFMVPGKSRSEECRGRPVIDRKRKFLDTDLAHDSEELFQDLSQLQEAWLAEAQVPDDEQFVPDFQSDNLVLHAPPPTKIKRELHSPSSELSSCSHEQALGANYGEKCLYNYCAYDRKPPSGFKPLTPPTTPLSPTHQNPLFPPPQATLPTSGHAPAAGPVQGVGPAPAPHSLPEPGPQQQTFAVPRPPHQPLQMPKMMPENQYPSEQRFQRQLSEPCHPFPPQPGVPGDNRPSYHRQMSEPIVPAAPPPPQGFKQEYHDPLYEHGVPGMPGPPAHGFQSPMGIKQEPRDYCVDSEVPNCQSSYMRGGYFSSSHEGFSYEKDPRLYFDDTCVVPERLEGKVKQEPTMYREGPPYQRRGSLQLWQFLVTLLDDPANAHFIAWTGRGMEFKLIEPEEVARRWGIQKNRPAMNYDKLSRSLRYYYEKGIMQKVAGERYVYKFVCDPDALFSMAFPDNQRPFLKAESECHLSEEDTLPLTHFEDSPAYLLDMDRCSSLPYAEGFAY
How it was run: as §1

HSF1 = HSF1 (Homo sapiens, UniProt Q00613 1-529); settings: protein: recombinant; tags: N-terminal GST; chain copies: 3; dsDNA, one strand shown
Sequence of HSF1 (Q00613 whole entry): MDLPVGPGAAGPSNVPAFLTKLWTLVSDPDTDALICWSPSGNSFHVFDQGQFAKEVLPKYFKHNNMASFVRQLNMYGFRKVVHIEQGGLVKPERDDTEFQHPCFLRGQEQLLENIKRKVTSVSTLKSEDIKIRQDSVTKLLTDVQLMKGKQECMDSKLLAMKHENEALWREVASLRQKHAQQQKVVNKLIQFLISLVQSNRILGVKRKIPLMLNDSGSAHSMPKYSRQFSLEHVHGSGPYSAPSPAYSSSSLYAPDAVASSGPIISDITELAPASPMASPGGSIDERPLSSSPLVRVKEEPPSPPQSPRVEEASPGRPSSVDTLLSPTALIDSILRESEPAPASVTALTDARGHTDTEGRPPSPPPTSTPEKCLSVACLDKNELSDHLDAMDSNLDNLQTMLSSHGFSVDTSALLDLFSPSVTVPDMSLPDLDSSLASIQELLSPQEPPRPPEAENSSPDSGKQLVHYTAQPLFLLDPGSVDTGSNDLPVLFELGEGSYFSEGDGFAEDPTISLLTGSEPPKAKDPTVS
How it was run: as §1

SPIC = molecular target: T6, SPIC (Homo sapiens, UniProt Q8N5J4 1-248); settings: protein: recombinant; tags: N-terminal GST; dsDNA, one strand shown
T6 sequence: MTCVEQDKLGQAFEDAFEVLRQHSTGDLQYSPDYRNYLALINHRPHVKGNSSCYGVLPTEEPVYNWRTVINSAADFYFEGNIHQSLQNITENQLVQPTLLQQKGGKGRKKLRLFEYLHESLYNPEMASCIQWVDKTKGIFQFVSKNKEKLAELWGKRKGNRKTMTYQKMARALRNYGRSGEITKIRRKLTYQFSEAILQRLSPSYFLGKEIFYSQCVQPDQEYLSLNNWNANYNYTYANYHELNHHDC
How it was run: as §1

ELF4 = ELF4 (Homo sapiens, UniProt Q99607 1-663); settings: protein: recombinant; tags: N-terminal GST; dsDNA, one strand shown
Sequence of ELF4 (Q99607 whole entry): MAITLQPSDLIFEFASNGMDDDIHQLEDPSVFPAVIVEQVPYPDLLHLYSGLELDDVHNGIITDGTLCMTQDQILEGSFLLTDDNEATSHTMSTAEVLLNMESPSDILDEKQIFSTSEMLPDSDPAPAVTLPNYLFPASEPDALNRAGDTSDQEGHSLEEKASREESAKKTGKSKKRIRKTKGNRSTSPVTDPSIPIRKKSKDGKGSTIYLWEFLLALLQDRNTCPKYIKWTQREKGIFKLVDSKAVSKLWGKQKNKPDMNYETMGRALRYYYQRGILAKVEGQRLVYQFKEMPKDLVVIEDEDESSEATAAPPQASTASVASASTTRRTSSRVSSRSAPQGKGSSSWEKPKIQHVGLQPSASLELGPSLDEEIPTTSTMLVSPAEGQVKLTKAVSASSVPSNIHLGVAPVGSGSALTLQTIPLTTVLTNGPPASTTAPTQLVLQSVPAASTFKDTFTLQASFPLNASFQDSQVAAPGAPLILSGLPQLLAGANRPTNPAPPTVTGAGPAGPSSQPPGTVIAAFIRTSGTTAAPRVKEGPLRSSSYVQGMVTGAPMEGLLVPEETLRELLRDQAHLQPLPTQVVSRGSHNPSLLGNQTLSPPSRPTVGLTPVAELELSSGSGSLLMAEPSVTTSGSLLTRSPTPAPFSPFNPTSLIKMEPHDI
How it was run: as §1

ELK4 = molecular target: T7, ELK4 (Homo sapiens, UniProt P28324-2 1-405); settings: protein: recombinant; tags: N-terminal GST; dsDNA, one strand shown
T7 sequence: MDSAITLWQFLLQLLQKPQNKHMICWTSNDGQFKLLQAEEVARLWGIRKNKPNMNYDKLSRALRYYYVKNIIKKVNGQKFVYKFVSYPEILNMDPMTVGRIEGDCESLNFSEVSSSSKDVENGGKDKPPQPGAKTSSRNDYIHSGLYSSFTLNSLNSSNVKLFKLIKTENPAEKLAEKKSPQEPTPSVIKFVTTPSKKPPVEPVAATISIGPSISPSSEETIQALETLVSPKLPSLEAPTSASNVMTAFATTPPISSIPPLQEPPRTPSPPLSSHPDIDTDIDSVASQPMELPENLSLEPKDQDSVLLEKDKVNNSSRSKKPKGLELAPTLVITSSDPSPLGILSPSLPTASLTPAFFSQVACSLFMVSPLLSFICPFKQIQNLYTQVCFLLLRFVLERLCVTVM
How it was run: as §1

ETV2 = molecular target: T8, ETV2 (Homo sapiens, UniProt O00321 1-342); settings: protein: recombinant; tags: N-terminal GST; dsDNA, one strand shown
T8 sequence: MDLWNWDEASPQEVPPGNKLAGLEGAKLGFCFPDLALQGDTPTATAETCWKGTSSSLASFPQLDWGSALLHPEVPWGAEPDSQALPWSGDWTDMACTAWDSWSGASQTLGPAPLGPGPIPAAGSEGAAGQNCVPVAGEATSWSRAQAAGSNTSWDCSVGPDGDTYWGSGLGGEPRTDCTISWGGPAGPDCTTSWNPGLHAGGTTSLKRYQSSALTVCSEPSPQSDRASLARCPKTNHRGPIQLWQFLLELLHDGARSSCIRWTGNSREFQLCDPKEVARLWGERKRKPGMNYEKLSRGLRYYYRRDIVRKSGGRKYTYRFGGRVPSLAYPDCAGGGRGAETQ
How it was run: as §1

ELF3 = molecular target: T9, ELF3 (Homo sapiens, UniProt P78545 1-371); settings: protein: recombinant; tags: N-terminal GST; dsDNA, one strand shown
T9 sequence: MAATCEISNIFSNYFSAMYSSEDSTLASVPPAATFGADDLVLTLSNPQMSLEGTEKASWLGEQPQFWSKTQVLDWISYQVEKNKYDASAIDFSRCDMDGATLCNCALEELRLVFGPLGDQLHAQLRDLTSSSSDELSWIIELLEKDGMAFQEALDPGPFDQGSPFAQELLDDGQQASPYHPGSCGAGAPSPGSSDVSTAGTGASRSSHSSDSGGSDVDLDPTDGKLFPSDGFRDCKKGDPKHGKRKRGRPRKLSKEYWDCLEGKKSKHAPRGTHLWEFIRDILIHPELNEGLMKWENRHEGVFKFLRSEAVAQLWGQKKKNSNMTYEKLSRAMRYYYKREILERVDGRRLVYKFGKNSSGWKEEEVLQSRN
How it was run: as §1

CRX = CRX (Homo sapiens, UniProt O43186 1-299); settings: protein: recombinant; tags: N-terminal GST; dsDNA, one strand shown
Sequence of CRX (O43186 whole entry): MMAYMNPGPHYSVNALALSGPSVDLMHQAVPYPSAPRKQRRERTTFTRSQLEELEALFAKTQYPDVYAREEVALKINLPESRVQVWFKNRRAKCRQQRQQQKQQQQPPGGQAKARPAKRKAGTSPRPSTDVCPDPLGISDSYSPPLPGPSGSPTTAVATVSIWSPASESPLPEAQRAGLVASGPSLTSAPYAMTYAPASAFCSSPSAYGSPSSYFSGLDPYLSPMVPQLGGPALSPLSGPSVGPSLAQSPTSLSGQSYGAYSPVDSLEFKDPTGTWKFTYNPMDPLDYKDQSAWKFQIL
How it was run: as §1

ETV1 = ETV1 (Homo sapiens, UniProt P50549 1-477); settings: protein: recombinant; tags: N-terminal GST; dsDNA, one strand shown
Sequence of ETV1 (P50549 whole entry): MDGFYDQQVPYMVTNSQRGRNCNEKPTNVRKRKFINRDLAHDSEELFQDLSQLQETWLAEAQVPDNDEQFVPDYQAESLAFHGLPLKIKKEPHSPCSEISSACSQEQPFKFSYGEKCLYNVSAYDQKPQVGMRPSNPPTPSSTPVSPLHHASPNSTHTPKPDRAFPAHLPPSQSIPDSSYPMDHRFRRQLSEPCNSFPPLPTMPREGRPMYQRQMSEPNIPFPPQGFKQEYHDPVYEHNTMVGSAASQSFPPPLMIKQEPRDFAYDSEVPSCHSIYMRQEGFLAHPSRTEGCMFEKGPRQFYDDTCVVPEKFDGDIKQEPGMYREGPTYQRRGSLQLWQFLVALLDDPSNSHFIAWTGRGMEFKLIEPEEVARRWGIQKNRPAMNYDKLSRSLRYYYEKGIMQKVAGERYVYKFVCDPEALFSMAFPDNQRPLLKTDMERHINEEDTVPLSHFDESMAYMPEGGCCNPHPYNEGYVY
How it was run: as §1

## GTGGCT
FLI1
  binding signal: 1.23 fold enrichment (6-mer frequency, TF over GST control)
GABPA
  binding signal: 1.27 fold enrichment (6-mer frequency, TF over GST control)
ERG
  binding signal: 1.19 fold enrichment (6-mer frequency, TF over GST control)
ELF1
  binding signal: 1.11 fold enrichment (6-mer frequency, TF over GST control)
EHF
  binding signal: 1.22 fold enrichment (6-mer frequency, TF over GST control)
SPI1
  binding signal: 1.3 fold enrichment (6-mer frequency, TF over GST control)
SPIB
  binding signal: 1.18 fold enrichment (6-mer frequency, TF over GST control)
FEV
  binding signal: 1.19 fold enrichment (6-mer frequency, TF over GST control)
ETV5
  binding signal: 1.13 fold enrichment (6-mer frequency, TF over GST control)
HSF1
  binding signal: 1.05 fold enrichment (6-mer frequency, TF over GST control)
SPIC
  binding signal: 1.23 fold enrichment (6-mer frequency, TF over GST control)
ELF4
  binding signal: 1.1 fold enrichment (6-mer frequency, TF over GST control)
ELK4
  binding signal: 1.31 fold enrichment (6-mer frequency, TF over GST control)
ETV2
  binding signal: 1.17 fold enrichment (6-mer frequency, TF over GST control)
ELF3
  binding signal: 1.26 fold enrichment (6-mer frequency, TF over GST control)
CRX
  binding signal: 1.18 fold enrichment (6-mer frequency, TF over GST control)
ETV1
  binding signal: 1.19 fold enrichment (6-mer frequency, TF over GST control)
